These results are taken from PubChem BioAssay (Tox21).

Where “and” joins values, the source holds several entries; their conditions need not be identical. Equal entries are not always repeated. Records with an inconclusive call do not appear. Calls of active or inactive are those of the source. Unless noted, the call rests on the fitted dose curve.

Test [1] can be described thus: qHTS assay to identify small molecule agonists of the sonic hedgehog signaling (Shh) pathway (AID 1259368).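 Further: NIH/3T3-derived 3T3Gli1-Luc cells carrying a stable Gli1-driven firefly luciferase reporter; series mostly up to about 92 µM; nearly all actives have a fitted effect of over 15% in size.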 An outline of the steps: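 Stable NIH/3T3 Gli1-Luc reporter clone; 24 hr cpd exposure after a 4 hr settling period; luminescence endpoint.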
Test [2] can be described thus: qHTS assay to identify small molecule antagonists of the sonic hedgehog signaling (Shh) pathway (AID 1259369). Further: nearly all actives have a fitted effect of over 45% in size. Further: potency means the concentration at half of the fitted maximal effect. An outline of the steps:
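Gli1 transcriptional reporter (firefly Luc) in NIH/3T3 background, conditioned-medium activated. 24hr exposure, luminescence endpoint.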
(In general: Quantitative high-throughput screening tests each substance at several concentrations.)

The target in test [3] is Estrogen receptor beta (Homo sapiens) (UniProt Q92731). As to the kind of experiment: qHTS assay to identify small molecule agonists of the estrogen receptor beta (ER-beta) signaling pathway (AID 1259377; active means well fitted activation curve with a large enough effect in the signal ratio in the repeat runs, not every such curve was filed as active; the % refers to the signal ratio). The essentials:
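Beta-lactamase reporter readout: fluorescence of LiveBLAzer B/G FRET substrate after 2 h at room temperature, following 16 h compound treatment of ER-beta-UAS-bla HEK293T cells at 37C in 2% charcoal-stripped FBS medium.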

Test [4] has the same target. As to the kind of experiment: qHTS assay to identify small molecule antagonists of the estrogen receptor beta (ER-beta) signaling pathway (AID 1259378; active means well fitted inhibition curve with a large enough effect in the signal ratio in the repeat runs, not every such curve was filed as active; the % refers to the signal ratio). An outline of the steps: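 ER-beta-UAS-bla HEK293T cells in 2% charcoal-stripped FBS medium treated with compound plus 1nM final 17-beta-estradiol for 16 hr at 37C. Beta-lactamase reporter read by FRET substrate fluorescence after 2 hours at room temperature.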

Test [5] is described as follows: qHTS assay to identify small molecule agonists of the androgen receptor (AR) signaling pathway in the presence of an antagonist - cell viability counter screen (AID 1259379; active means well fitted curve in the direction sought with a large enough effect in the repeat runs; an effect the other way counts as inactive or inconclusive; further: nearly all actives have a fitted effect of over 25% in size; further: potency means the concentration at half of the fitted maximal effect). The essentials:
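Counter screen for cell viability run in parallel with the AR agonist-mode luciferase assay. MDA-kb2 cells were co-treated with nilutamide (3.0uM final) and compounds, then incubated 16 hr at 37C, and CellTiter-Fluor fluorescence was measured.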

Test [6] in a line: qHTS assay to identify small molecule agonists of the estrogen receptor beta (ER-beta) signaling pathway - cell viability counter screen (AID 1259380; active means well fitted curve in the direction sought with a large enough effect in the repeat runs; an effect the other way counts as inactive or inconclusive; further: nearly all actives have a fitted effect of over 30% in size; further: potency means the concentration at half of the fitted maximal effect). An outline of the steps:
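In this qHTS counter screen, HEK293T cells carrying an ER-beta/UAS beta-lactamase reporter, grown in 2% charcoal-stripped FBS, received compound for 16 hr; ATP-based CellTiter-Glo luminescence was then read after 30 min at room temperature.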

Test [7] addresses Androgen receptor (Homo sapiens) (UniProt P10275). As to the kind of experiment: qHTS assay to identify small molecule agonists of the androgen receptor (AR) signaling pathway in the presence of an antagonist (AID 1259381). Further: nearly all actives have a fitted effect of over 15% in size. An outline of the steps:
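AR antagonist background: nilutamide 3.0uM final. Cell line: MDA-kb2, MMTV-driven luciferase, responsive to both AR and GR. Exposure 16hr, 37C, no CO2; ONE-Glo luminescence.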

Test [8] in a line: qHTS assay to identify small molecule antagonists of the estrogen receptor beta (ER-beta) signaling pathway - cell viability counter screen (AID 1259382; active means well fitted curve in the direction sought with a large enough effect in the repeat runs; an effect the other way counts as inactive or inconclusive; further: nearly all actives have a fitted effect of over 55% in size; further: potency means the concentration at half of the fitted maximal effect). An outline of the steps:
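HEK293T ER-beta-UAS-bla, 2% charcoal-stripped FBS; compounds + 1nM E2 16 hr 37C; CellTiter-Glo luminescence, 30 min RT.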

Test [9] is described as follows: qHTS assay to identify small molecule agonists or antagonists of the thyroid stimulating hormone receptor (TSHR) signaling pathway - wild type cell line counter screen (AID 1259384). An outline of the steps:
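Wild-type Hek293 cells, 800/well, 18 h at 37C, then compound with Ro20-1724 for 30 min RT. cAMP by HTRF (cAMP-d2/anti-cAMP cryptate), 1 h RT, fluorescence read. 15 concentrations, triplicates.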

The target of test [10] is Thyrotropin receptor (Homo sapiens) (UniProt P16473). Description: qHTS assay to identify small molecule antagonists of the thyroid stimulating hormone receptor (TSHR) signaling pathway (AID 1259385). Further: nearly all actives have a fitted effect of over 20% in size. An outline of the steps: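 TSHR-HEK293 cells (800/well) plated 18 h, then compounds with Ro20-1724 and TSH at 1.5 ng/mL final, 30 min at room temperature. cAMP quantified by HTRF (cAMP-d2/anti-cAMP-cryptate, 1 h); 15 concentrations in triplicate.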
Thyrotropin receptor (Homo sapiens), sequence (P16473 whole entry, looked up): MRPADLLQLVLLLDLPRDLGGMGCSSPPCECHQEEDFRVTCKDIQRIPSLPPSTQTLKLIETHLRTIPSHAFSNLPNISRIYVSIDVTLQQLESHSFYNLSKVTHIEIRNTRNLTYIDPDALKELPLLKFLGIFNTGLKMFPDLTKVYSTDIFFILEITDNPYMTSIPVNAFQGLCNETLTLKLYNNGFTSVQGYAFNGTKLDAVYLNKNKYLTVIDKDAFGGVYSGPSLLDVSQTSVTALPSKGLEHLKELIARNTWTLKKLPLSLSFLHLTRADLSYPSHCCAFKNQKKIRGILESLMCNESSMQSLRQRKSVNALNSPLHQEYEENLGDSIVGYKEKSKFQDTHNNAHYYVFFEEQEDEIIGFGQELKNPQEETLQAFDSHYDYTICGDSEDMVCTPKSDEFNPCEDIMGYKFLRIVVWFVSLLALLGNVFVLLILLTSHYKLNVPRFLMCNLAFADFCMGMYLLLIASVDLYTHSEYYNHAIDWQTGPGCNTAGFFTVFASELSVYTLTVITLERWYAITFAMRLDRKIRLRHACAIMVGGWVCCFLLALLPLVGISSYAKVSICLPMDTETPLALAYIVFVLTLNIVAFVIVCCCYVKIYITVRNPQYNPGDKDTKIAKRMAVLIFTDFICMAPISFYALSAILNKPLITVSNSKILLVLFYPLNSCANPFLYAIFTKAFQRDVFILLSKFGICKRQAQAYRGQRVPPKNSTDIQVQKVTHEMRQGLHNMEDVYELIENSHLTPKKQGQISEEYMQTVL

The nature of test [11]: qHTS assay to identify small molecule agonists of the estrogen receptor alpha (ER-alpha) signaling pathway in the presence of an antagonist - cell viability counter screen (AID 1259386; active means well fitted curve in the direction sought with a large enough effect in the repeat runs; an effect the other way counts as inactive or inconclusive;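 further: cells exposed to compounds for 22 h at 37 °C before the viability read; nearly all actives have a fitted effect of over 30% in size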; further: potency means the concentration at half of the fitted maximal effect). An outline of the steps:
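Steps: 5-day stripped-FBS culture; seed and incubate 24hr; add ICI-182,780 (10.0nM final); pin 15-point compound titration; incubate 22hr at 37C; add CellTiter-Fluor at 21hr; read fluorescence.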

For test [12], the target named is Progesterone receptor (Homo sapiens) (UniProt P06401). As to the kind of experiment: qHTS assay to identify small molecule agonists of the progesterone receptor (PR) signaling pathway (AID 1346784). Further: nearly all actives have a fitted effect of over 30% in size. The essentials: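 HEK 293T PR-UAS-bla reporter cells, 2% charcoal-stripped FBS; 6 hr settle at 37C/5% CO2, compound (DMSO) 16 hr, LiveBLAzer B/G FRET substrate 2 hr RT, fluorescence intensity read.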
Progesterone receptor (Homo sapiens), sequence (P06401 whole entry, looked up): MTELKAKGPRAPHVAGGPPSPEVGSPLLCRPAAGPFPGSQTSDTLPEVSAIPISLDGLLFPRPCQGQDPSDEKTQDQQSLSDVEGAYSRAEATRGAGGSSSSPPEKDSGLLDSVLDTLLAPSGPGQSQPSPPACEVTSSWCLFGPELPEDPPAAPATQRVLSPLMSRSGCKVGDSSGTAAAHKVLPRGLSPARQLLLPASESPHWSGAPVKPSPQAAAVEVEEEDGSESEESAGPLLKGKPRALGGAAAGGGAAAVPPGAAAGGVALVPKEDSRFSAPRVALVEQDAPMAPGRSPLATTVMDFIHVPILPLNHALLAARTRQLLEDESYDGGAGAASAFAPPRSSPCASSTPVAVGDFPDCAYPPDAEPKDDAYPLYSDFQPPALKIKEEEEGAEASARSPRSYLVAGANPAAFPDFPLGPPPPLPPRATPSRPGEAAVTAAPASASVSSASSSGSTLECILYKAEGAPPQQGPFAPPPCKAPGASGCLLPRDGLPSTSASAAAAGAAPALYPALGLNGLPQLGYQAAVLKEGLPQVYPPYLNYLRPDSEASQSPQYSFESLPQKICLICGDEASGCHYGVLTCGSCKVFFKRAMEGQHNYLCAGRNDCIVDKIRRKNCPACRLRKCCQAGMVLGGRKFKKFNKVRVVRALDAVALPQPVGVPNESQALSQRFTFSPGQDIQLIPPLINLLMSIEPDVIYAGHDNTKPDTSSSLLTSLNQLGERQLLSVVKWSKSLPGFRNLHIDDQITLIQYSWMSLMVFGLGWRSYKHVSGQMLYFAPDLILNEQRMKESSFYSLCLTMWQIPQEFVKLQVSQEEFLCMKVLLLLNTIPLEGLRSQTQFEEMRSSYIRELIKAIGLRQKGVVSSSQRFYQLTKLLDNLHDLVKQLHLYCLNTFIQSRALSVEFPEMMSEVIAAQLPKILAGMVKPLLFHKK

The target is the same in test [13]. Description: qHTS assay to identify small molecule antagonists of the progesterone receptor (PR) signaling pathway (AID 1346795; active means well fitted inhibition curve with a large enough effect in the signal ratio in the repeat runs, not every such curve was filed as active; the % refers to the signal ratio). An outline of the steps: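 Beta-lactamase reporter, HEK293T PR-UAS-bla line; 2% charcoal-stripped FBS; 6 hr pre-incubation, 37C/5% CO2. Compound + R5020 1 nM final, 16 hr. LiveBLAzer B/G FRET substrate, 2 hr RT; fluorescence intensity read.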

A short description of test [14]: qHTS assay to identify small molecule agonists of the progesterone receptor (PR) signaling pathway - cell viability counter screen (AID 1346799). Further: nearly all actives have a fitted effect of over 45% in size. The essentials: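 HEK293T PR-UAS-bla, 3,000 cells/well, 2% charcoal-stripped FBS; 6 h settle, compound 16 h at 37C/5% CO2; LiveBLAzer 2 h RT, then CellTiter-Glo 30 min RT, luminescence read.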
A short description of test [15]: qHTS assay to identify small molecule antagonists of the TGF-beta/Smad signaling pathway - cell viability counter screen (AID 1346824; active means well fitted curve in the direction sought with a large enough effect in the repeat runs; an effect the other way counts as inactive or inconclusive; further: nearly all actives have a fitted effect of over 50% in size; further: potency means the concentration at half of the fitted maximal effect). The essentials:
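SBE-bla HEK 293T cells, incubated overnight, then compound plus 0.25 ng/mL TGF-beta1 (stock added) for 5 hr at 37 C. Viability was read in the same wells by CellTiter-Glo luminescence after 30 min at room temperature.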

Test [16] is described as follows: qHTS assay to identify small molecule agonists of the TGF-beta/Smad signaling pathway - cell viability counter screen (AID 1346829; active means well fitted curve in the direction sought with a large enough effect in the repeat runs; an effect the other way counts as inactive or inconclusive; further: nearly all actives have a fitted effect of over 45% in size; further: potency means the concentration at half of the fitted maximal effect). The essentials:
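Same-well cytotoxicity: CellTiter-Glo added after the 2 hr room-temperature beta-lactamase substrate step, luminescence measured 30 min later; cells had 5 hr of compound at 37 C.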

Test [17] can be described thus: qHTS assay to identify small molecule agonists of the TGF-beta/Smad signaling pathway (AID 1346859; active means well fitted activation curve with a large enough effect in the signal ratio in the repeat runs, not every such curve was filed as active; the % refers to the signal ratio; further: series mostly up to about 77 µM). The essentials: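 Read-out: fluorescence at 460 and 530 nm (405 nm excitation) after a 2 hr room-temperature incubation with beta-lactamase FRET substrate. SBE-bla HEK 293T cells had been treated with test compounds for 5 hr at 37 C.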
Test [18] has as its target Thyrotropin-releasing hormone receptor (Homo sapiens) (UniProt P34981). Description: qHTS assay to identify small molecule antagonists of the thyrotropin-releasing hormone receptor (TRHR) signaling pathway (AID 1346877; active means well fitted inhibition curve with a large enough effect in the repeat runs, not every such curve was filed as active; further: series mostly up to about 51 µM). The essentials:
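Human TRHR in HEK293 cells; inhibition of the intracellular calcium rise triggered by 1 nM TRH was followed by fluorescence over 3 min. Compounds were run at 15 concentrations, three replicates each.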

A short description of test [19]: qHTS assay to identify small molecule antagonists of the progesterone receptor (PR) signaling pathway - cell viability counter screen (AID 1346798; active means well fitted curve in the direction sought with a large enough effect in the repeat runs; an effect the other way counts as inactive or inconclusive; further: series mostly up to about 92 µM; nearly all actives have a fitted effect of over 50% in size). An outline of the steps: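 Luminescence readout (CellTiter-Glo, 30 min, RT) of viability in PR-UAS-bla HEK293T cells exposed to compound and R5020 agonist for 16 hr at 37C, 5% CO2; run in the same wells as the beta-lactamase reporter read.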

Test [20] addresses Estrogen receptor (Homo sapiens) (UniProt P03372). Description: qHTS assay to identify small molecule agonists of the estrogen receptor alpha (ER-alpha) signaling pathway in the presence of an antagonist (AID 1259383). Further: top concentration of the series differs between compounds; nearly all actives have a fitted effect of over 15% in size. The essentials:
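ER-alpha agonism measured under antagonist challenge: 10.0nM ICI-182,780 (final) plus compound, 15 concentrations, 22hr, VM7Luc4E2 ERE-luciferase cells. Read by luminescence.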

Estrogen receptor (Homo sapiens), sequence (P03372 whole entry, looked up): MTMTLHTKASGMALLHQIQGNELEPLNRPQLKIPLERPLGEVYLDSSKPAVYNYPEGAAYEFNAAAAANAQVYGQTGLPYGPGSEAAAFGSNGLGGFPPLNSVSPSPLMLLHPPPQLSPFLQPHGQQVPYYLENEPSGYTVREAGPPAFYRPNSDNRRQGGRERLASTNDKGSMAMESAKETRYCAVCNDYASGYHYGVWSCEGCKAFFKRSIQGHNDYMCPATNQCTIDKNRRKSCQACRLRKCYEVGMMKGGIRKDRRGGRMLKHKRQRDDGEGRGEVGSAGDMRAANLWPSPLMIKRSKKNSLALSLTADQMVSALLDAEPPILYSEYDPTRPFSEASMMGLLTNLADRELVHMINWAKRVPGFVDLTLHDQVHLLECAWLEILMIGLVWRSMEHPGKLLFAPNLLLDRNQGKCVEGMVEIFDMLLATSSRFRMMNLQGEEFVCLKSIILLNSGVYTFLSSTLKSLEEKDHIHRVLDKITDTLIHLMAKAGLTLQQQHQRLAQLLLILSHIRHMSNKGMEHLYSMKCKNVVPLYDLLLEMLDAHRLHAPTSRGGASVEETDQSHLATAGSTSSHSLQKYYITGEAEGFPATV
Estrogen receptor beta (Homo sapiens), sequence (Q92731 whole entry, looked up): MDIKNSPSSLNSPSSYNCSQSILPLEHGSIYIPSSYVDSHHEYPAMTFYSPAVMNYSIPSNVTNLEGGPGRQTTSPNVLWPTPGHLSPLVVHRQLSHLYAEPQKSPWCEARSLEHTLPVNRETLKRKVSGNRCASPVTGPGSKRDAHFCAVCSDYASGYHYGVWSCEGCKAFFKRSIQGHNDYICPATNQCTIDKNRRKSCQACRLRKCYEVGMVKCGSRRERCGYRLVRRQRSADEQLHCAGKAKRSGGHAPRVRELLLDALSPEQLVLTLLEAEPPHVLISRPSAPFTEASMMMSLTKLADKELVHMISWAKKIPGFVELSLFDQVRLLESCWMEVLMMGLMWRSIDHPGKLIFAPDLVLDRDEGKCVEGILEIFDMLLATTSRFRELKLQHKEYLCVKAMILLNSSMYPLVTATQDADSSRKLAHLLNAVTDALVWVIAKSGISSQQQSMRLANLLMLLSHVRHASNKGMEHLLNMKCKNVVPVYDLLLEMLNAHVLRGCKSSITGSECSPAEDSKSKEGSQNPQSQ
Androgen receptor (Homo sapiens), sequence (P10275 whole entry, looked up): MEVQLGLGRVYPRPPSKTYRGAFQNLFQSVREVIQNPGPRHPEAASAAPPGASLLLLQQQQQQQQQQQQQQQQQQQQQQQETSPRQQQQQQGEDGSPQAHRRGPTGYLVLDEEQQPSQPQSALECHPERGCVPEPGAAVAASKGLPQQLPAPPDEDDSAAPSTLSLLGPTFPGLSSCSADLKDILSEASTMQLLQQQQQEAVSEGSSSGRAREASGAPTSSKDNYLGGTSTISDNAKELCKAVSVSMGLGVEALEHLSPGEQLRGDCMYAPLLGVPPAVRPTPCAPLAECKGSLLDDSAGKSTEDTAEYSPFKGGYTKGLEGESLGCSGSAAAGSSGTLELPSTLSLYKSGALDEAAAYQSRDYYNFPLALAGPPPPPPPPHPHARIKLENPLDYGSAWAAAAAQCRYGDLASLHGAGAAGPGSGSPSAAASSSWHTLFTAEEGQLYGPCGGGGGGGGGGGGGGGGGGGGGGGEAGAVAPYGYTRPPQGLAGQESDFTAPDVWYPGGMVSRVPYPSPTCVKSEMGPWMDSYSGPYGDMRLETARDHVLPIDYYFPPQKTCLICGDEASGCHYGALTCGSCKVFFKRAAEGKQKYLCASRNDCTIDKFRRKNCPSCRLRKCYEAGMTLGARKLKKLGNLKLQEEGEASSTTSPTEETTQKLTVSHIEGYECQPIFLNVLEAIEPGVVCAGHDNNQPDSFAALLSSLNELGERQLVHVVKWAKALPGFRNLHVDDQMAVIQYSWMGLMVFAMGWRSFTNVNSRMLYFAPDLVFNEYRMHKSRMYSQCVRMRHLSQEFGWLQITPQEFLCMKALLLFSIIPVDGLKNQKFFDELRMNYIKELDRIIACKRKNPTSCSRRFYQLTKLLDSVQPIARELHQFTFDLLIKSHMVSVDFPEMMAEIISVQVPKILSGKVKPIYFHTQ
Thyrotropin-releasing hormone receptor (Homo sapiens), sequence (P34981 whole entry, looked up): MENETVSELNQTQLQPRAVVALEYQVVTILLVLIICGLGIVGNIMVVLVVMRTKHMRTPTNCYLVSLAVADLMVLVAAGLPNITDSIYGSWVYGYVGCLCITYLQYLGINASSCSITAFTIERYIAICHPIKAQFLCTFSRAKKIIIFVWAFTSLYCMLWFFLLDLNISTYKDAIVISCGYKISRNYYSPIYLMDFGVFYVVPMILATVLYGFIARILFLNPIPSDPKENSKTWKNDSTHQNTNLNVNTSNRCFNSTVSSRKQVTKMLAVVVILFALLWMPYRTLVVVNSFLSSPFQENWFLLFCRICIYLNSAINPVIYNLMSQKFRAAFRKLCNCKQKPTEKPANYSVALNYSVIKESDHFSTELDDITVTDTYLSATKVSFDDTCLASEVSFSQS

Consider `Cc1ccc2c(n1)Oc1ccc(C(C)C(=O)OCC(=O)N(C)C)cc1C2` (stereo unspecified), for which the Potency entry in test [1], in test [2], in [3], in [4], in test [5] and in test [6] was “inactive” in each case. The Potency result in test [8], in test [10], in [11], in [12], in [13] and in [14] was “inactive” each time. Further, the Potency result in test [15], in test [16] and in test [18] was “inactive” throughout. Moreover, the outcome in [7], in test [9] and in [17] was inactive.
For the compound `Cc1cccc(N(C)C(=S)Oc2ccc3ccccc3c2)c1`, the Potency entry in test [1], in test [3], in test [4], in test [5], in test [8] and in test [10] was “inactive” in each case. Besides, the Potency entry in test [11], in test [12], in test [15] and in [16] was “inactive” each time. For the same compound, the Potency in [2] is 30.6 µM (active). The compound was called inactive in test [9] and in [17].
Consider `O=C(/C=C/c1ccccc1)OCc1ccccc1`, for which the Potency entry in test [1], in test [2], in [3], in test [4], in test [5] and in test [6] was “inactive” in each case. For the same compound, the Potency entry in [8], in test [10], in [11], in test [12], in [13] and in [19] was “inactive” in each case. Further, the Potency result in test [14], in test [15], in [16] and in test [18] was “inactive” each time. The outcome in test [9] and in test [17] was inactive.
Turning to `CCCC(=O)O`, the Potency result in [1], in [2], in test [5], in test [6], in test [8] and in test [10] was “inactive” each time. Further, the Potency result in test [11], in test [12], in [13], in test [19], in test [14] and in test [15] was “inactive” throughout. The Potency result in test [16] and in [18] was “inactive” in each case. In addition, the compound was called inactive in test [9] and in [17].
In the case of `CC(=O)Oc1ccccc1C(=O)Nc1ncc([N+](=O)[O-])s1`, the Potency result in test [1], in test [20], in test [10], in [12] and in test [18] was “inactive” each time. The Potency in [2] was 9.88 µM (active) and 18.8 µM (active); in test [5], 22.1 µM (active) and 13.3 µM (active); in test [6] it was 12.4 µM (active) and 7.5 µM (active); in test [8] it was 22.1 µM (active); in [11], 24.8 µM (active) and 23.7 µM (active); in test [15], 14.1 µM (active) and 8.49 µM (active). In addition, the Potency in [16] was 11.2 µM (active). Moreover, the call in [9] was inactive.
With `CCCc1c(OCCCCc2nn[nH]n2)ccc(C(C)=O)c1O`, the Potency entry in test [1], in test [2], in [5], in [20], in test [10] and in test [11] was “inactive” each time. Besides, the Potency entry in test [12], in [14], in [15], in [16] and in test [18] was “inactive” throughout. Moreover, the Potency in [6] is 68.6 µM (active). Besides, the result in test [9] was inactive.
As to `C=C(C)C1CC=C(C)CC1` (stereo unspecified), the Potency entry in [1], in [2], in [5], in test [6], in [20] and in test [11] was “inactive” in each case. For the same compound, the Potency entry in test [12], in [13], in [14], in test [15] and in test [16] was “inactive” throughout. Further, the result in test [17] was inactive.
With `COC(C)COC(C)COC(C)CO` (stereo unspecified), the Potency result in [2], in test [3], in test [4], in test [5], in test [6] and in test [8] was “inactive” each time. The Potency result in test [10], in test [11], in test [12], in [13], in [19] and in test [14] was “inactive” throughout. The Potency entry in [15], in [16] and in test [18] was “inactive” throughout. For the same compound, the result in test [7], in test [9] and in [17] was inactive.
